SSB-PriA inh: K. pneumoniae PriA-SSBct interaction inhibition. AlphaScreen SSBct-PriA binding, biotinylated peptide. inhibition, % at 33 µM. hit rate 0.6% among 430,000; in the data active means inhibition mostly above about 37%, no sharp cut-off; inactive means mostly below about 20%;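 further: plate controls were negative control peptide for no effect and reference peptide for full effect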
RecA splice inh: blocks M. tuberculosis RecA intein splicing; P9WHJ3; cell-free RecA intein splicing, fluorescence; inhibition, % (test concentration not listed); hit rate 0.75% among 290,000; AID 2221; in the data active means inhibition above about 30%;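 further: 0% = vehicle wells and 100% = reference inhibitor control wells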
3CLpro inhibitor: SARS-CoV 3CLpro protease inhibition. P0C6X7. recombinant SARS-CoV 3CLpro, quenched FRET peptide cleavage. inhibition, % at 6 µM. hit rate 0.14% among 290,000. AID 1706; in the data active means inhibition above about 12%
VHR inh abs: DUSP3 (human) phosphatase inhibition; recombinant VHR phosphatase, pNPP absorbance; P51452; hit rate 0.52% among 290,000; AID 1654; inhibition, % at 13.3 µM; in the data active means inhibition above about 50%
Target sequence (P51452 whole entry, looked up): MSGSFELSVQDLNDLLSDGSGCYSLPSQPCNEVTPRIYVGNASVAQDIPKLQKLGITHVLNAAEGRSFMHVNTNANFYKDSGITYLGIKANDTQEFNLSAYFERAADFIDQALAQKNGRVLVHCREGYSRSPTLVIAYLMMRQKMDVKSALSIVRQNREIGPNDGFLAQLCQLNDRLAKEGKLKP
CCHF vOTU inh-1: CCHFV vOTU protease inhibition | Pep-AMC fluorescence | inhibition, % at 11.5 µM | hit rate 0.55% among 370,000; further: 0% = vehicle wells with enzyme and 100% = no enzyme wells
CCHF vOTU inh-2: CCHFV vOTU protease inhibition, confirmation | inhibition, % at 11.5 µM | shares compounds with CCHF vOTU inh-1 | Recombinant CCHFV vOTU, Pep-AMC fluorescence | hit rate 17% among 1,900
* marks the source's active call; other numbers are inactive results; i = inactive; . = not tested or not shown; ! = not confirmed by another sample. Sampled rows, rich in hits. Any-hit rate of the full collection: about 1.7%. Unless noted, no stated cut-off is given here; in the data, active means inhibition above about 30%; inactive means the rest.

SMILES | SSB-PriA inh | RecA splice inh | 3CLpro inhibitor | VHR inh abs | CCHF vOTU inh-1 | CCHF vOTU inh-2
COC1=CC(=O)c2nc(Cl)ccc2C1=O | . | . | . | . | 113.3* | 100.1*
Clc1ccc2nc(CN3CCCCC3)cn2c1 | 2.0 | -0.2 | 1.0 | 8.2 | 9.5 | .
COc1c2c(c(OC)c3c1c(=O)c1ccccc1n3C)OCO2 | -17.0 | . | . | . | 54.2* | -19.8
COc1cc(NC(=O)c2ccccc2Cl)c2ncccc2c1 | -71.1 | 5.6 | 3.5 | 15.6 | -0.1 | .
CCCCCCCCN1C(=O)[C@H](CC(=O)NCc2cccs2)C[C@@]2(C(=O)OCC)CCCC=C12 | . | . | . | . | 31.2* | 13.9
CCCCCNC(=O)C(c1ccc(C(F)(F)F)cc1)n1c(=O)c(-c2ccco2)nc2ccccc21 (stereo not drawn) | . | . | . | . | 30.7* | -20.3
CNC(=O)c1csc(NC(=O)c2cc3ccccc3oc2=O)n1 | 10.0 | . | . | . | . | .
COc1ccc(-c2coc3c4c(ccc3c2=O)OCN(Cc2ccco2)C4)cc1OC | -4.0 | . | . | . | . | .
CCOc1ccc(C(=O)Nc2ccc3c(c2)OCCO3)cc1OC | -10.5 | -0.5 | 6.0 | -8.3 | -10.3 | .
Cc1ccc(S(=O)(=O)N(Cc2cc3cc4c(cc3[nH]c2=O)OCCO4)CC2CCCO2)cc1 (stereo not drawn) | 2.8 | 1.5 | -3.4 | 37.9 | 37.8* | -27.3
NC(=O)CSc1nccn1-c1cccc(C(F)(F)F)c1 | -2.0 | . | . | . | . | .
O=c1ccc2[n+]([O-])c3ccc(O)cc3oc-2c1 | -0.4 | 9.4 | 1.3 | 44.7 | 50.4* | 27.0
CC1CCCC(NC(=O)COC(=O)COc2cccc(F)c2)C1C (stereo not drawn) | -9.5 | . | . | . | 41.5* | -15.8
Cn1c(N)c(C(=O)CCc2ccccc2)c(=O)n(C)c1=O | . | . | . | . | 0.1 | .
COc1cccc(-c2onc3ccc(C(=O)/C=C/N(C)C)cc23)c1 | 7.8 | 6.3 | 0.1 | 15.5 | -11.3 | .
O=C(NCc1ccccc1C(F)(F)F)c1cn[nH]n1 | -15.0 | . | . | . | . | .
CCCCCCCCN1C(=O)[C@H](CC(=O)NCCc2ccccc2OC)C[C@@]2(C(=O)OC)CCCCC=C12 | . | . | . | . | 46.6* | 9.7
O=C1C(Cc2ccccc2)Nc2ncnc(N3CCN(c4ccccc4)CC3)c2N1Cc1ccccc1 (stereo not drawn) | 3.7 | 6.7 | . | . | 6.3 | .
O=C1C(Cc2ccccc2)Nc2ncnc(N3CCOCC3)c2N1Cc1ccc(Cl)cc1 (stereo not drawn) | 9.8 | 2.4 | . | . | 30.8*! | -18.4
O=C(O)c1ccccc1-c1c2cc(I)c(=O)c(I)c-2oc2c(I)c(O)c(I)cc12 | 14.7 | . | . | . | 36.6*! | 38.6*
O=C1C(Cl)=C(NC(=O)c2ccccc2)C(=O)C(Cl)=C1NC(=O)c1ccccc1 | 1.4 | 22.9 | -4.1 | 30.3 | 96.9* | -7.8
CN1C[C@@H](C(=O)N2CCC(Oc3cccnn3)CC2)CC1=O | -6.0 | . | . | . | . | .
CCCCCCn1c(=O)n2n(c1=O)[C@@H]1CN(S(=O)(=O)c3ccc(C)cc3)C[C@]1(O)[C@@H](OC(=O)Nc1cccs1)C2 | . | . | . | . | 33.9* | -5.8
CN(C)c1nccc(CNC(=O)Nc2cccc(F)c2)n1 | -6.0 | . | . | . | . | .
Cc1cn2nnc(C(=O)NCCc3nc4ccccc4n3C)c2c(=O)[nH]1 | 7.0 | . | . | . | . | .
SMILES | SSB-PriA inh | RecA splice inh | 3CLpro inhibitor | VHR inh abs | CCHF vOTU inh-1 | CCHF vOTU inh-2
S=C(Nc1ccc2nsnc2c1)N1CCCC1 | -21.6 | . | -1.1 | 25.1 | 104.8* | -12.3
O=C(NCC(=O)N1CCS[C@H](c2ccccc2Cl)CC1)c1ccccc1 | 2.0 | . | . | . | . | .
CC(=O)c1cn(Cc2ccc(C#N)cc2)c2ccccc12 | -12.1 | 6.6 | 0.1 | 21.7 | -14.4 | .
O=C(NCC1CCN(C(=O)c2ccoc2)CC1)c1ccc(-c2ccsc2)cc1 | 7.0 | . | . | . | . | .
CCN1CCN(c2ccc(S(=O)(=O)N3CCOCC3)cc2NC(=O)c2ccc(C(F)(F)F)cc2)CC1 | -12.9 | 1.9 | . | . | 34.5* | -11.9
CC(C)CC(NC(=O)C(Cc1ccc(OCc2ccccc2)cc1)NC(=O)OC(C)(C)C)C(N)=O (stereo not drawn) | -8.4 | 2.4 | 0.3 | -19.8 | 31.6* | -11.5
CSc1ccc2nc(NC(=O)c3ccccc3NS(=O)(=O)c3ccc(C)cc3)sc2c1 | -8.0 | . | . | . | . | .
CN(C)c1ccc(/C=N/N2C(=S)SC(C)(C)C2N(O)C(=O)Nc2ccc([N+](=O)[O-])cc2)cc1 (stereo not drawn) | . | -2.4 | -4.2 | 16.5 | 25.4 | .
Cc1nc(-c2ccccc2)sc1CNC(=O)c1ccc2nccnc2c1 | 1.0 | . | . | . | . | .
CCOC(=O)C1CCN(Cc2ccccc2C(F)(F)F)CC1 | -17.1 | -0.1 | 6.0 | 25.4 | 5.7 | .
O=C1c2ccccc2C(=O)c2cc(N3CCCCC3)ccc21 | -2.9 | . | . | . | -9.1 | .
CN1C(=O)C(=Cc2ccc(N3CCOCC3)o2)C(=O)N(C)C1=O | -4.2 | -2.5 | 5.5 | 2.1 | 29.5* | 1.0
Cc1cc2cc(CNS(=O)(=O)c3ccc4ccccc4c3)ccc2n1C | 28.4 | 5.7 | -1.8 | 2.4 | 1.6 | .
CCc1ccc(OCC(=O)NC(NC(=S)Nc2ccccc2C)C(Cl)(Cl)Cl)cc1 (stereo not drawn) | 7.5 | -1.1 | 1.0 | 18.1 | 29.8* | -23.8
COn1c(C)c(C(C)=O)c2c3nonc3ccc21 | 0.1 | -26.0 | 3.9 | 25.3 | 31.4* | -2.6
CCCCCCNC(=O)OC12CN(C(=O)OC(C)C)N(C(=O)OC(C)C)CC1(O)CN(S(=O)(=O)c1ccc(C)cc1)C2 (stereo not drawn) | . | . | . | . | 37.1* | 11.0
CC(=O)N1CCN(C(=O)c2ccccc2C(=O)O)CC1 | -7.0 | . | . | . | . | .
CCOC(=O)c1c(CN(C)C)n(C)c2c(O)c(N=NC(N)=O)c3ccc(Br)cc3c12 | 10.7 | -0.1 | -4.4 | -2.4 | 36.0* | 12.7
O=C(Nc1nnc(-c2ccc3c(c2)OCO3)o1)c1cccs1 | -28.0 | . | . | . | . | .
CCOC(=O)C(=O)Nn1cnc2c(cnn2-c2ccc(C)cc2)c1=O | -8.0 | . | . | . | . | .
Cc1nnc(N/N=C/c2ccc(-c3ccccc3F)o2)n1N | . | 1.6 | 6.5 | 29.5 | 79.1* | 5.1
CCCCCC(C)NC(=O)CN1C(=O)NC(C)(c2ccc3ccccc3c2)C1=O (stereo not drawn) | 1.8 | 0.2 | 4.1 | -11.3 | 32.4* | 3.8
COc1ccccc1N1C(=O)C(Cl)=C(N2CCCC2)C1=O | -4.8 | -1.0 | 3.3 | -7.8 | -0.9 | .
O=C(NC1CCCCC1)C(c1ccccc1F)N(C(=O)c1csnn1)C1CCCC1 (stereo not drawn) | -8.7 | 2.0 | -0.6 | 27.7 | 65.2* | -5.5
COC(=O)c1ccc(NC(=O)CNCc2ccncc2)cc1 | 7.4 | 0.3 | 0.9 | -6.7 | 32.4* | -11.2
CCOC(=O)C1CCN(C2=C(NS(=O)(=O)c3ccc(Br)cc3)C(=O)c3ccccc3C2=O)CC1 | -14.9 | 26.3 | -2.1 | 17.7 | 44.8* | 19.4
CCc1nnc(N/N=C/c2ccc(-c3ccc([N+](=O)[O-])cc3)o2)n1N | . | 26.5 | 3.9 | 4.8 | 64.5* | 4.4
CC1(C(=O)NCc2ccc(C(F)(F)F)cc2)CCN1Cc1c(F)cccc1F (stereo not drawn) | . | . | . | . | 31.5* | 4.5
Cc1ccc(OCC(=O)NNC(=O)c2cc(S(=O)(=O)N(C)C)ccc2N2CCCC2)cc1 | . | . | . | . | 32.6* | -15.2
